Source: PubChem BioAssay (NCI)
The panel holds about 83,000 compounds, 20% with a hit somewhere; the sample as a whole holds those more often.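 Values shown are percent growth following 48 h exposure of cells in 96-well plates to a single concentration of compound; below 10 was considered active.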 Values without a mark were called inactive. Calls of active or inactive are those of the source.

Tested on: HL-60(TB) leukemia
Assay: NCI-60 one-dose screen, 48 h (100 = growth as untreated, 0 = no growth, -100 = all killed)
Settings: 10 µM unless noted

Compound	growth
CCc1ccccc1-n1c(N)c(C#N)c(-c2ccc(Cl)cc2)c(C#N)c1=O	117%
Cc1ccc(/C=C2\CN(C(=O)CCN3CCC(=NO)CC3)C/C(=C\c3ccc(C)cc3)C2=O)cc1	-11.3% (active)
COc1cc(F)c(-c2nc3c(C)cccc3n2Cc2c(F)cccc2F)c(F)c1	78.8%
CCN1C(=O)N(CC)C2Nn3c(s/c(=C\c4ccccc4Br)c3=O)=NC21 (centres undefined)	-34.7% (active)
CCCCCCCCNC(C)C(O)c1ccc(SC(C)C)cc1 (centres undefined)	-70.1% (active)
CCCCCCCCCCCCCCCc1ccc(C(=O)C[n+]2ccccc2)cc1	-69.3% (active)
O=C(Nc1cccc(-n2ccc3c(NC(=O)c4ccccc4)nccc32)c1)Nc1ccc(Cl)c(C(F)(F)F)c1	-22.8% (active)
Cn1c2ccc(Cl)cc2c2nn(C(=O)c3ccccc3)c(=O)nc21	113%
CN1CCN(c2ccc(Nc3ncc4[nH]c(=O)n(Cc5ccccc5N)c4n3)cc2)CC1	97.2%
CCOC(=O)c1cnc2sc(-c3ccc(OC)cc3)nc2c1Cl	93.8%
Cc1cc(NCC(=O)Nc2ccc(-c3nc4ccccc4s3)cc2)no1	96.5%
N=c1c2c(=O)n3c(nc2nc2sc4ccc(Cl)cc4n12)-c1ccccc1Sc1ccccc1-3	4.46% (active)
OCCCc1n(Cc2ccc3ccccc3c2)c2ccccc2[n+]1Cc1ccc2ccccc2c1	-43.5% (active)
O=C1CSC(c2c(F)cccc2Cl)N1NC(=O)C(O)(c1ccccc1)c1ccccc1 (centres undefined)	98.3%
C=C1C(=O)O[C@H]2[C@H]1CC/C(COC(=O)c1ccc(Br)cc1)=C\CC[C@@]1(C)O[C@@H]21	-45.6% (active)
NC(=O)c1ccc[n+](Cc2ccc(Cl)cc2Cl)c1	73.1%
Nc1c(C(=O)O)cc(Cl)cc1[N+](=O)[O-]	73.7%
O=C(COc1cccc(/C=C2\CSc3ccccc3C2=O)c1)c1ccc(Cl)cc1	-48% (active)
COc1ccc2c(c1)cn1c3ccc(O)cc3nc(N)c21	-15.8% (active)
CS(=O)(=O)Nc1cc(-c2ccc3ncnc(Nc4cccc(Cl)c4)c3c2)cnc1Cl	2.67% (active)

Compound	growth
Cc1cccc(NC(=O)c2sc3nc4c(cc3c2N)CN(Cc2ccccc2)CC4)c1C	7.62% (active)
CC(C)c1nc(N(C)S(C)(=O)=O)nc(-c2ccc(F)cc2)c1/C=C/C(=O)C[C@@H](O)CC(=O)O	106%
COc1ccc(N(C)c2nc(Cl)nc3ccn(C)c23)cc1	-35.3% (active)
OCCNc1nccc(N2CCN(c3ccnc4cc(Cl)ccc34)CC2)n1	47.8%
Clc1ccc(-c2cc(-c3ccccc3)nc(NCCNc3ccnc4cc(Cl)ccc34)n2)cc1	-31.9% (active)
CCOC(=O)c1c2c(cn1Cc1ccccc1)-c1oncc1CC2	98.6%
O=C(N/N=C/c1ccccc1O)c1ccccc1Nc1ccnc(C(F)(F)F)c1	7.92% (active)
CCOC(=O)c1ccccc1OC(=O)NNc1ccccc1	-7.77% (active)
C#C[C@]1(O)CC[C@H]2[C@@H]3CC=C4c5nc(Nc6ccccc6[N+](=O)[O-])sc5CC[C@]4(C)[C@H]3CC[C@@]21C	77.7%
CCOC(=O)Nc1ccc2c(c1)C(=O)N(CC)c1ccccc1O2	-17% (active)
COc1cc2c3c(n(C)c(=O)c2cc1OC)-c1cc2c(cc1C3=O)OCO2	73.6%
O=C(O)C(/C=C/c1ccco1)=N\Nc1nc(-c2ccc(Cl)cc2)cs1	52.2%
COc1ccc2c(c1)c(-c1nc(-c3cn(C)c4ncccc34)cs1)cn2CCN	55.7%
CCOC(=O)c1sc2ccc(NCc3nc[nH]c3C)cc2c1NC(=O)c1cc(OC)c(OC)c(OC)c1	5.99% (active)
COc1cc(/C=C/C(=O)c2cc(-c3ccccc3)ccc2O)cc(OC)c1OC	42.6%
COc1ccc(CNc2c3ccccc3nc3ccccc23)cc1OC	12.7%
COC(=O)/C=C1/SC(=Nc2cccc(Cl)c2)N(CCc2c[nH]c3ccc(O)cc23)C1=O	-11.4% (active)
COC(=O)c1c2c(c(C)[n+]([O-])c1C)C(=O)C(NCc1cccc(Cl)c1)=CC2=O	-56.1% (active)
Nc1c(C(=O)c2ccccc2)sc2nc(-c3cccs3)ccc12	9.36% (active)
